Here are results for 18 compounds from PubChem BioAssay (NCATS).

Results filed as inconclusive are left out. Unmarked numbers belong to inactive results. Activity calls are given as the source filed them. The call rests on the fitted dose curve; in most records, active means well fitted cell-killing curve with a large enough effect; inconclusive means small, poorly fitted or top-dose-only effect, or effect the other way; inactive means no such curve, though single readings can be large or run the other way.

Assay [1] can be described thus: Viability qHTS for spleen associated tyrosine kinase inhibitor (SYKi) naive MV4-11 cells (AID 1963823). Further: nearly all actives have a fitted effect of over 40% in size. The conditions noted are these: MV4-11 AML viability, CellTiter-Glo luminescence, 72 h; series mostly up to 45 µM. The essentials:
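In this viability screen, compounds acted on SYK inhibitor naive MV4-11 cells for three days (72 hr, 37 C). Remaining viable cells were measured by CellTiter-Glo luminescence following a 10 min room-temperature development.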
In general terms: In qHTS, concentration-response curves come from the screen itself.

A short description of assay [2]: Viability qHTS for spleen associated tyrosine kinase inhibitor (SYKi) drug resistant MV4-11 cells (AID 1963824). Further: nearly all actives have a fitted effect of over 35% in size. The settings on record: SYKi-resistant MV4-11 viability, CellTiter-Glo, 72 h; series mostly up to 45 µM. The essentials: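 SYK inhibitor-resistant MV4-11 AML cells, 500 per well, added to predispensed compounds and incubated 72 hr at 37 C, 5% CO2. Viability measured by CellTiter-Glo luminescence after 10 min at room temperature.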
Potency means the concentration at half of the fitted maximal effect.

For `CCOc1ccc(CCNC(=O)c2cc3sc(Cl)cc3n2C)cc1OCC`, the Potency entry in assay [1] was “inactive”. The Potency in assay [2] is 1.64 µM (active).
For the compound `Nc1ncnc2c1ncn2CCNCCCCCO`, the Potency result in assay [1] and in assay [2] was “inactive” in each case.
As for `CC12CC34CC(O)C5C(CO)(CO)CC(=O)CC5(C)C3CC1C2C4` (stereo unspecified), the Potency entry in assay [1] and in assay [2] was “inactive” in each case.
As to `O=C(c1ccc2nccnc2c1)N1CCCCC1`, the Potency entry in assay [1] and in assay [2] was “inactive” each time.
For `CCOC(=O)c1cc(C#N)c(N2CCC(C(=O)NS(=O)(=O)Cc3ccccc3)CC2)nc1C`, the Potency entry in assay [1] and in assay [2] was “inactive” each time.
Take `CCC(C)n1cc(C)c2c(C(=O)NCc3c(C)cc(C)[nH]c3=O)cc(-c3ccc(N4CCNCC4)nc3)cc21` (stereo unspecified): the figures for the Potency in assay [1] and in assay [2] were 13 µM (active) and 18.4 µM (active), respectively.
Turning to `COc1cc(/C=C/C(=O)OC2CC(C)=C(C(=O)O)/C2=C/CO[C@@H]2O[C@H](CO)[C@@H](O)[C@H](O)[C@H]2O)ccc1O` (stereo partly specified), the Potency result in assay [1] and in assay [2] was “inactive” each time.
Take `Nc1nc2c(nc(Sc3ccc(Cl)cc3)n2[C@@H]2O[C@@H]3COP(=O)(O)O[C@H]3[C@H]2O)c(=O)[nH]1`: the Potency result in assay [1] and in assay [2] was “inactive” throughout.
Turning to `COc1cc(O)c2c(c1)C1OC1C[C@H](O)[C@H](O)C(=O)/C=C\C[C@H](C)OC2=O` (stereo partly specified), the Potency in assay [1] was 3.26 µM (active); in assay [2], 4.61 µM (active).
Turning to `COC(=O)C1=CO[C@@H](O[C@@H]2O[C@H](CO)[C@@H](O)[C@H](O)[C@H]2O)C2C1CC(O)C2C` (stereo partly specified), the Potency result in assay [1] and in assay [2] was “inactive” each time.
Take `O=C1NC(=O)C(c2cn3c4c(cccc24)CCC3)C1c1c[nH]c2ccccc12` (stereo unspecified): the Potency in assay [1] and in assay [2] was 0.92 µM (active) in each case.
For `CO[C@H]1/C=C/C=C/C=C/C[C@H](OC(=O)[C@@H](C)NC(=O)C2CCCCC2)[C@H](C)[C@@H](O)/C(C)=C/CCc2cc(O)cc(c2)NC(=O)C1`, the results for the Potency in assay [1] and in assay [2] were 0.0968 µM (active) and 0.109 µM (active), respectively.
As to `CC(C)(O)C1CC=C(C(=O)OCC2OC(Oc3c(O)cc(C(=O)O)cc3O)C(O)C(O)C2O)CC1` (stereo unspecified), the Potency result in assay [1] and in assay [2] was “inactive” each time.
`CC(=O)C=C=C1C(C)(C)CC(O)CC1(C)O[C@@H]1O[C@H](CO[C@H]2OC[C@](O)(CO)[C@H]2O)[C@@H](O)[C@H](O)[C@H]1O` (stereo partly specified): the Potency result in assay [1] and in assay [2] was “inactive” each time.
Regarding `C/C=C(\C)C(=O)OC[C@H]1O[C@@H](O[C@H]2[C@@H](O[C@H]3O[C@H](CO)[C@@H](O)[C@H](O)[C@H]3O[C@@H]3O[C@H](CO)[C@@H](O)[C@H](O)[C@H]3O)O[C@H](COC(=O)/C(C)=C/C)[C@@H](O)[C@@H]2O)[C@H](O)[C@@H](O)[C@@H]1O`, in assay [1], the viability (% of control) was 81.8% [at 9.25 µM]. Further, the viability, % of control in assay [2] is 79.8% [at 9.25 µM].
Take `C[C@@H](OC(=O)/C=C/c1ccc(O)cc1)C1=C[C@]2(C=C[C@@H]3C(C(=O)O)=CO[C@@H](O[C@@H]4O[C@H](CO[C@@H]5O[C@H](CO)[C@@H](O)[C@H](O)[C@H]5O)[C@@H](O)[C@H](O)[C@H]4O)[C@@H]32)OC1=O`: the Potency result in assay [1] and in assay [2] was “inactive” each time.
In the case of `CCCCNc1ncc(C(=O)NCc2ccc(-n3ccnc3)cc2)c(NC2CCC(O)CC2)n1` (stereo unspecified), the Potency in assay [1] is 0.092 µM (active); in assay [2], 0.259 µM (active).
For `CC(C)S(=O)(=O)c1ccc2nccc(Nc3ccc4scnc4c3)c2c1`, in that order: 8.2 µM (active) and 16.4 µM (active).
